The whole screen tested about 5,500 compounds, of which about 2,000 (36%) were called active. Inconclusive results (about 18%) are left out. No stated cut-off is given here; in the data, active means normalized growth mostly below about 0.91 (no sharp cut-off); inconclusive means no clear call, values can overlap the other calls; inactive means mostly above about 0.92. This is one part of the list.
Assay: chemical genetic growth profiling, strain panel (AID 1159580);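 further: tested at 20 µM; growth read once vehicle control cultures reached saturation at 30 °C; 1 = growth at the plate median or of vehicle wells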
Details: growth OD

Measured: normalized growth

Cc1cccc(N(C)C(=S)Oc2ccc3ccccc3c2)c1
inactive: S. cerevisiae deletion strains, locus YJR075W, strain HOC1, stronger effect = lower value 0.971 | S. cerevisiae deletion strains, locus YKL009W, strain mrt4, stronger effect = lower value 0.99 | S. cerevisiae deletion strains, locus YKL068W, stronger effect = lower value 0.981 | S. cerevisiae deletion strains, locus YKL085W, strain MDH1 (second series), stronger effect = lower value 0.979 | S. cerevisiae deletion strains, locus YKL085W, strain MDH1, stronger effect = lower value 0.979 | S. cerevisiae deletion strains, locus YKL160W, strain elf1, stronger effect = lower value 0.947 | S. cerevisiae deletion strains, locus YKL190W, strain CNB1, stronger effect = lower value 0.983 | S. cerevisiae deletion strains, locus YKR001C, strain vps1, stronger effect = lower value 1.01 | S. cerevisiae deletion strains, locus YKR026C, strain gcn3, stronger effect = lower value 1 | S. cerevisiae deletion strains, locus YKR091W, strain srl3, stronger effect = lower value 0.993 | S. cerevisiae deletion strains, locus YLL001W, strain dnm1, stronger effect = lower value 0.994 | S. cerevisiae deletion strains, locus YLL026W, stronger effect = lower value 0.985 | S. cerevisiae deletion strains, locus YLL041C, strain sdh2, stronger effect = lower value 0.987 | S. cerevisiae deletion strains, locus YLR027C, strain aat2, stronger effect = lower value 0.99 | S. cerevisiae deletion strains, locus YLR058C, strain SHM2, stronger effect = lower value 0.972 | S. cerevisiae deletion strains, locus YLR102C, strain apc9, stronger effect = lower value 0.979 | S. cerevisiae deletion strains, locus YLR113W, strain HOG1, stronger effect = lower value 0.91 | S. cerevisiae deletion strains, locus YLR221C, strain rsa3, stronger effect = lower value 1.02 | S. cerevisiae deletion strains, locus YLR258W, strain gsy2, stronger effect = lower value 0.974 | S. cerevisiae deletion strains, locus YLR262C, strain YPT6 (second series), stronger effect = lower value 1.13 | S. cerevisiae deletion strains, locus YLR268W, strain sec22, stronger effect = lower value 0.971 | S. cerevisiae deletion strains, locus YLR320W, strain mms22, stronger effect = lower value 0.98 | S. cerevisiae deletion strains, locus YLR330W, strain CHS5, stronger effect = lower value 0.984 | S. cerevisiae deletion strains, locus YLR342W, strain FKS1 (second series), stronger effect = lower value 0.995 | S. cerevisiae deletion strains, locus YLR342W, strain FKS1, stronger effect = lower value 1.01 | S. cerevisiae deletion strains, locus YLR357W, strain rsc2, stronger effect = lower value 0.999 | S. cerevisiae deletion strains, locus YLR370C, strain arc18, stronger effect = lower value 1.01 | S. cerevisiae deletion strains, locus YLR371W, strain rom2, stronger effect = lower value 0.947 | S. cerevisiae deletion strains, locus YLR384C, strain iki3, stronger effect = lower value 0.995 | S. cerevisiae deletion strains, locus YLR418C, strain cdc73, stronger effect = lower value 0.904 | S. cerevisiae deletion strains, locus YML016C, strain PPZ1, stronger effect = lower value 0.998 | S. cerevisiae deletion strains, locus YML032C, strain rad52, stronger effect = lower value 0.991 | S. cerevisiae deletion strains, locus YML120C, strain ndi1, stronger effect = lower value 1 | S. cerevisiae deletion strains, locus YML124C, strain tub3, stronger effect = lower value 0.969 | S. cerevisiae deletion strains, locus YMR058W, strain fet3, stronger effect = lower value 0.994 | S. cerevisiae deletion strains, locus YMR078C, strain ctf18, stronger effect = lower value 0.965 | S. cerevisiae deletion strains, locus YMR125W, strain sto1, stronger effect = lower value 0.988 | S. cerevisiae deletion strains, locus YMR129W, stronger effect = lower value 0.991 | S. cerevisiae deletion strains, locus YMR205C, strain PFK2, stronger effect = lower value 0.952 | S. cerevisiae deletion strains, locus YMR223W, strain ubp8, stronger effect = lower value 0.955 | S. cerevisiae deletion strains, locus YMR231W, strain pep5, stronger effect = lower value 1.03 | S. cerevisiae deletion strains, locus YMR263W, strain SAP30, stronger effect = lower value 0.958 | S. cerevisiae deletion strains, locus YMR307W, strain GAS1, stronger effect = lower value 0.981 | S. cerevisiae deletion strains, locus YNL067W, strain RPL9B, stronger effect = lower value 0.989 | S. cerevisiae deletion strains, locus YNL071W, strain lat1, stronger effect = lower value 1.01 | S. cerevisiae deletion strains, locus YNL183C, strain NPR1, stronger effect = lower value 0.907 | S. cerevisiae deletion strains, locus YNL209W, strain ssb2, stronger effect = lower value 0.999 | S. cerevisiae deletion strains, locus YNL233W, strain BNI4, stronger effect = lower value 0.985 | S. cerevisiae deletion strains, locus YNL248C, strain rpa49, stronger effect = lower value 0.998 | S. cerevisiae deletion strains, locus YNL250W, strain rad50, stronger effect = lower value 0.977 | S. cerevisiae deletion strains, locus YNL271C, strain bni1, stronger effect = lower value 1 | S. cerevisiae deletion strains, locus YNL298W, strain CLA4, stronger effect = lower value 0.99 | S. cerevisiae deletion strains, locus YNL307C, strain MCK1, stronger effect = lower value 0.98 | S. cerevisiae deletion strains, locus YNL322C, strain KRE1 (second series), stronger effect = lower value 1 | S. cerevisiae deletion strains, locus YNL322C, strain KRE1, stronger effect = lower value 0.982 | S. cerevisiae deletion strains, locus YNR049C, strain mso1, stronger effect = lower value 0.999 | S. cerevisiae deletion strains, locus YNR052C, strain pop2, stronger effect = lower value 0.986 | S. cerevisiae deletion strains, locus YOL006C, strain TOP1, stronger effect = lower value 0.828 | S. cerevisiae deletion strains, locus YOL012C, strain htz1 0.985 | S. cerevisiae deletion strains, locus YOL147C, strain pex11, stronger effect = lower value 0.982 | S. cerevisiae deletion strains, locus YOR001W, strain rrp6, stronger effect = lower value 1 | S. cerevisiae deletion strains, locus YOR061W, strain CKA2, stronger effect = lower value 0.966 | S. cerevisiae deletion strains, locus YOR069W, strain VPS5, stronger effect = lower value 0.988 | S. cerevisiae deletion strains, locus YOR070C, strain gyp1, stronger effect = lower value 0.992 | S. cerevisiae deletion strains, locus YOR080W, strain dia2, stronger effect = lower value 0.981 | S. cerevisiae deletion strains, locus YOR083W, strain WHI5, stronger effect = lower value 0.947 | S. cerevisiae deletion strains, locus YOR106W, strain vam3, stronger effect = lower value 0.968 | S. cerevisiae deletion strains, locus YOR136W, strain idh2, stronger effect = lower value 0.978 | S. cerevisiae deletion strains, locus YOR144C, strain elg1, stronger effect = lower value 0.971 | S. cerevisiae deletion strains, locus YOR184W, strain ser1, stronger effect = lower value 0.897 | S. cerevisiae deletion strains, locus YOR231W, strain MKK1, stronger effect = lower value 0.945 | S. cerevisiae deletion strains, locus YOR265W, strain rbl2, stronger effect = lower value 0.969 | S. cerevisiae deletion strains, locus YOR270C, strain vph1, stronger effect = lower value 0.942 | S. cerevisiae deletion strains, locus YOR290C, strain snf2, stronger effect = lower value 0.999 | S. cerevisiae deletion strains, locus YOR316C, strain cot1, stronger effect = lower value 0.975 | S. cerevisiae deletion strains, locus YPL051W, strain arl3, stronger effect = lower value 0.988 | S. cerevisiae deletion strains, locus YPL055C, strain LGE1, stronger effect = lower value 0.922 | S. cerevisiae deletion strains, locus YPL078C, strain atp4, stronger effect = lower value 0.953 | S. cerevisiae deletion strains, locus YPL106C, strain sse1, stronger effect = lower value 0.941 | S. cerevisiae deletion strains, locus YPL240C, strain hsp82, stronger effect = lower value 0.99 | S. cerevisiae deletion strains, locus YPL256C, strain CLN2, stronger effect = lower value 0.931 | S. cerevisiae deletion strains, locus YPR119W, strain clb2, stronger effect = lower value 0.963 | S. cerevisiae deletion strains, locus YPR141C, strain kar3, stronger effect = lower value 0.973 | S. cerevisiae deletion strains, locus YPR163C, strain tif3, stronger effect = lower value 0.976 | S. cerevisiae deletion strains, locus YPR167C, strain met16, stronger effect = lower value 0.973 | S. cerevisiae deletion strains, strain wtn01, stronger effect = lower value 0.994 | S. cerevisiae strains, strain wild type, stronger effect = lower value 1.01
active: S. cerevisiae deletion strains, locus YLR039C, strain RIC1, stronger effect = lower value 1.46 [resistant] | S. cerevisiae deletion strains, locus YLR262C, strain YPT6, stronger effect = lower value 1.48 [resistant]
